Compounds with a hit are over-represented: about 1% of the library has one in this group of screens.
TcdB inh – TcdB glycohydrolase inhibitors, primary screen, biochemical, single point, plate reader. Toxin B (Clostridioides difficile), P18177. TcdB glycohydrolase enzymatic assay. inhibition, % at 9.99 µM. 0.24% of 350,000 active. AID 652162, 2013; in the data active = inhibition above about 10%
BioA inh-1 – M. tuberculosis BioA enzyme inhibitors, primary screen, biochemical, plate reader, single point, HTS; purified M. tuberculosis BioA enzyme; AID 602481, 2012; 7,8-diaminopelargonic acid synthase BioA (Mycobacterium tuberculosis); inhibition, % at 9.99 µM; 0.096% of 360,000 active; in the data active = inhibition above about 40%; inconclusive = no clear call, values can overlap the other calls
DUSP3 inh – VHR1 phosphatase inhibitors, primary screen, biochemical, absorbance, uHTS; Dual specificity protein phosphatase 3 (Homo sapiens), P51452; recombinant VHR phosphatase, pNPP absorbance; inhibition, % at 13.3 µM; 0.52% of 290,000 active; AID 1654, 2009; in the data active = inhibition above about 50%
Target sequence (P51452 whole entry, looked up): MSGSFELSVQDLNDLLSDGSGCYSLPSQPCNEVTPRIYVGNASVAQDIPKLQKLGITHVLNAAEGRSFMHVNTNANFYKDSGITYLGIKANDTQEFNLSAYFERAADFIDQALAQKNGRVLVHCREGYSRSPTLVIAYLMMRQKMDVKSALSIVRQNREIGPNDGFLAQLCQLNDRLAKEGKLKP
FadD28 binding – inhibitors of FadD28 bisubstrate probe binding, primary screen, biochemical, fluorescence polarization, single point; AID 588549, 2011; inhibition, % at 12.5 µM; Mycobacterium tuberculosis FadD28 fatty-acid-AMP ligase; 0.22% of 360,000 active; in the data active = inhibition above about 8.5%, passing the limit was not always enough; inconclusive = no clear call, values can overlap the other calls
Yp Topo-I inh – Yersinia pestis topoisomerase I inhibitors, primary screen, biochemical, cleavage product accumulation, plate reader, single point; activity, % at 10 µM; DNA topoisomerase I (Yersinia pestis CO92); 0.064% of 360,000 active; Y. pestis Topo-I cleavage product accumulation; in the data active = activity above about 50%, passing the limit was not always enough; inconclusive = no clear call, values can overlap the other calls
MazEF act – activators of E. coli MazEF toxin-antitoxin RNase, primary screen, biochemical, fluorescence, uHTS; activation, % at 20 µM; 0.32% of 350,000 active; FAM/BHQ RNA-DNA oligo cleavage fluorescence, 5 h; Endoribonuclease toxin MazF (Escherichia coli (strain K12)), P0AE70; AID 504720, 2011; in the data active = activation above about 50%
Target sequence (P0AE70 whole entry, looked up): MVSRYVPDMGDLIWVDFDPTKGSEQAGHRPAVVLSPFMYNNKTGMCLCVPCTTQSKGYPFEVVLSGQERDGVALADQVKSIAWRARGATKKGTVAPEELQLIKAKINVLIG
BioA inh-2 – Mtb BioA enzyme inhibitors, dose response, biochemical, plate reader, cherry-pick samples, set 03; 310 tested, under 10 active; shares compounds with BioA inh-1; AID 651679, 2012; max activity, %; purified BioA enzyme;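 also: top concentration of the dilution series was 10 µM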
HepG2 cytotox – cytotoxicity in HepG2 cells, dose response, cytotoxicity control, cell-based, plate reader, cherry-pick, two tests. 310 tested, under 10 active. max activity, %. shares compounds with BioA inh-1
3T3 cytotox 5 – cytotoxicity in NIH3T3 fibroblasts, dose response, cytotoxicity control, cell-based, plate reader, cherry-pick, two tests; shares compounds with BioA inh-1; activity change, negative = cytotoxicity, % at 26 µM; 310 tested, under 10 active
Numbers without * were called inactive; ? = inconclusive; nt = no result shown. Unless noted, no rule for the calls is given here.

SMILES	TcdB inh	BioA inh-1	DUSP3 inh	FadD28 binding	Yp Topo-I inh	MazEF act	BioA inh-2	HepG2 cytotox	3T3 cytotox 5
CC(=O)OCC(=O)[C@@]1(OC(C)=O)[C@@H](C)C[C@H]2[C@@H]3C[C@H](F)C4=CC(=O)C=C[C@]4(C)[C@@]3(F)[C@@H](O)C[C@@]21C	1	51*	-15	0	10	-12	-5	16	6
COc1ccc(S(=O)(=O)Nc2ccc3c(c2)C(=O)N([C@H](C)CO)C[C@@H](C)[C@@H](CN(C)C(=O)Cc2ccccc2)OCCCC[C@H](C)O3)cc1	0	-1	nt	nt	nt	nt	nt	nt	nt
O=C1CC(c2ccccc2)=NN1c1nc(-c2ccccc2)cs1	0	nt	5	1	-20	9	nt	nt	nt
O=C(COc1ccc2ccc(=O)oc2c1)N1CCN(c2ccc(F)cc2)CC1	1	55*	2	-3	3	6	-11	-12	-8
COc1cccc(NC(=O)CCC2CCN(C(=O)c3ccc(C(C)=O)s3)CC2)c1	1	72*	2	-4	19	6	2	-13	0
C[C@H](CO)N1C[C@H](C)[C@H](CN(C)S(C)(=O)=O)OCCCC[C@H](C)Oc2ccc(N(C)C)cc2C1=O	-18	-2	nt	nt	nt	nt	nt	nt	nt
COc1ccc2c3c(n(C)c2c1)[C@@H](CO)N(C(=O)CC1CC1)CC31CCN(C(=O)CC2CC2)CC1	1	nt	nt	nt	nt	nt	nt	nt	nt
CC(=O)c1ccc(N2CCN(c3ncccn3)CC2)c([N+](=O)[O-])c1	2	67*	38	-3	3	1	-2	-9	-1
CCOC(=O)c1c(C)[n+](-c2ccc(C)cc2)c(CC)c2cc(OC)c(OC)cc12	-1	77*	nt	-1	2	5	-9	13	-3
COc1ccc(-c2ccc3c(c2)C2CC3CCN2)cc1 (stereo not given)	3	86*	nt	-2	1	8	-9	-16	-8
CC1CCCN(CCCNC(=O)c2ccc(NC(=O)C3=CSCCO3)cc2)C1 (stereo not given)	0	3	2	-1	-6	7	nt	nt	nt
C[C@H](CO)N1C[C@H](C)[C@H](CN(C)Cc2ccncc2)Oc2ncc(C#CC3CCCCC3)cc2C1=O	0	0	nt	nt	nt	nt	nt	nt	nt
Cc1noc(C)c1NC(=O)N(C)C[C@@H]1OCCCC[C@@H](C)Oc2ccc(NC(=O)NC(C)C)cc2C(=O)N([C@@H](C)CO)C[C@H]1C	-1	-2	nt	nt	nt	nt	nt	nt	nt
COc1ccc(C(=O)NN/C=C/C(=O)c2ccc(Br)cc2)cc1	0	-1	nt	-3	1	-16	nt	nt	nt
COc1ccc(Cc2ccc(OC)c(N)c2)cc1N	2	-1	23	-5	3	-1	nt	nt	nt
O=C(C1CCCN(S(=O)(=O)c2cccnc2)C1)N1CCn2c1nc1ccccc12 (stereo not given)	0	46*	-1	-2	4	2	-5	11	2
O=c1[nH]c(N2CCN(Cc3ccc4c(c3)OCO4)CC2)nc2c1CCC2	nt	76*	18	0	4	5	-10	-12	-7
CN1c2ccc(C3=CCCCC3)cc2[C@H]2[C@H](CCN2C(=O)C2CC2)[C@@H]1CO	-3	nt	nt	nt	nt	nt	nt	nt	nt
O=C(Nc1ccc(Cl)cc1)N[C@H]1CC[C@H](CCNC(=O)c2cc(Cl)cc(Cl)c2)O[C@@H]1CO	-1	nt	nt	nt	nt	nt	nt	nt	nt
CC(Oc1ccc2c(-c3ccccc3)cc(=O)oc2c1)C(=O)NCc1ccccn1 (stereo not given)	2	42*	33	-2	12	-8	-6	6	-10
COc1ccc(C(=O)CSc2nc(C)cc(=O)[nH]2)cc1	nt	1	-9	0	-1	-1	nt	nt	nt
COc1ccc(C2c3c(-c4cc(Cl)c(C)cc4O)n[nH]c3C(=O)N2Cc2cccnc2)cc1OC (stereo not given)	nt	56*	-1	-8	-2	1	-6	-10	-6
